Results on seven compounds are retold here after ChEMBL document CHEMBL1961873, “Compounds: GSK PKIS; Assays: Nanosyn kinase panel” (2012).

Experiment [1] deals with Rho-associated protein kinase 1 (Homo sapiens) (UniProt Q13464). Conditions: at 1 µM.
In experiment [2] the target is Rho-associated protein kinase 2 (Homo sapiens) (UniProt O75116). Conditions: at 0.1 µM.
The target is the same in experiment [3]. The note with it: at 1 µM.
Experiment [4] concerns the target Ribosomal protein S6 kinase alpha-1 (Homo sapiens) (UniProt Q15418). The note with it: at 0.1 µM.
For experiment [5] the target is unchanged. The note with it: at 1 µM.
Experiment [6] deals with Ribosomal protein S6 kinase alpha-3 (Homo sapiens) (UniProt P51812). Conditions: at 0.1 µM.
Experiment [7] has the same target. Conditions: at 1 µM.
Experiment [8] has as its target Ribosomal protein S6 kinase alpha-2 (Homo sapiens) (UniProt Q15349). The note with it: at 0.1 µM.
The target is the same in experiment [9]. The note with it: at 1 µM.
In experiment [10] the target is Ribosomal protein S6 kinase alpha-6 (Homo sapiens) (UniProt Q9UK32). Conditions: at 0.1 µM.
Experiment [11] shares this target. Conditions: at 1 µM.
The target in experiment [12] is T1, Serine/threonine-protein kinase Sgk1 (Homo sapiens) (UniProt O00141).
T1 sequence (whole entry): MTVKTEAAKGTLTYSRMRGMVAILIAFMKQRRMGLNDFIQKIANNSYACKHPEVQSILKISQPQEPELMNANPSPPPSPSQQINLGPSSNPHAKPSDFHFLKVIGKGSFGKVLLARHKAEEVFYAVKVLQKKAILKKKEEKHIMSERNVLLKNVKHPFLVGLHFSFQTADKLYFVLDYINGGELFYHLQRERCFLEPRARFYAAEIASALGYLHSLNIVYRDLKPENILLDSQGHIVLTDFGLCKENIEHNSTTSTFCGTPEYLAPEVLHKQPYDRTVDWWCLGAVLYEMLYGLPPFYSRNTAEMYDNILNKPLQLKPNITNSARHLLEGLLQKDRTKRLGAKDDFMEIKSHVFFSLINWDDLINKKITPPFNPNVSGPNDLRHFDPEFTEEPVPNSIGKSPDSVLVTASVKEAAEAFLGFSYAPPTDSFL
The note with it: at 0.1 µM.

Experiment [13] has as its target T1, Serine/threonine-protein kinase Sgk1 (Homo sapiens). The note with it: at 1 µM.
For experiment [14], the target named is T2, Serine/threonine-protein kinase Sgk2 (Homo sapiens) (UniProt Q9HBY8).
T2 sequence (whole entry): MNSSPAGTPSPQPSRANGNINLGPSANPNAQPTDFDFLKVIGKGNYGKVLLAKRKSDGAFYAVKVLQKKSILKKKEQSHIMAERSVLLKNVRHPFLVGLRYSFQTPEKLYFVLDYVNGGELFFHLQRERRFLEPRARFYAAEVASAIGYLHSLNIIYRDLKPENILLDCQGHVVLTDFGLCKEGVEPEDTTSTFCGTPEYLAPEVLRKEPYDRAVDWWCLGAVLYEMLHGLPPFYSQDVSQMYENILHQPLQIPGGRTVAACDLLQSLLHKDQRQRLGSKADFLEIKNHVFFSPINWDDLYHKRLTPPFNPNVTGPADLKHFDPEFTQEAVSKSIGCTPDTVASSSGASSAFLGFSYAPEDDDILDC
Conditions: at 0.1 µM.

In experiment [15] the target is T2, Serine/threonine-protein kinase Sgk2 (Homo sapiens). Conditions: at 1 µM.
Experiment [16] has as its target T3, Serine/threonine-protein kinase Sgk3 (Homo sapiens) (UniProt Q96BR1).
T3 sequence (whole entry): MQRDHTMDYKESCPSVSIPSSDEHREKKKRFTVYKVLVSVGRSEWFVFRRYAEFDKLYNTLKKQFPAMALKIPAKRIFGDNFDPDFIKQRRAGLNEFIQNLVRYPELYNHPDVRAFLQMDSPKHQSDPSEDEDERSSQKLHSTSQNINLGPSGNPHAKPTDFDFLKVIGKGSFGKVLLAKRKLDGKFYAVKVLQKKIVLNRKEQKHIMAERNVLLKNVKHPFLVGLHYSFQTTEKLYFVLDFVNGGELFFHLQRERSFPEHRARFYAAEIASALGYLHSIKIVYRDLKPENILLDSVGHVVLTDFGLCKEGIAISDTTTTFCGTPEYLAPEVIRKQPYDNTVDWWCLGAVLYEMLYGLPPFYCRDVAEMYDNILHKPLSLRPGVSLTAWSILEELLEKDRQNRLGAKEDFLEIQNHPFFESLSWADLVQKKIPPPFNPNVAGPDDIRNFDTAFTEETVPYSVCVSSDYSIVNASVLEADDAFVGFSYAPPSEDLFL
Conditions: at 0.1 µM.

For experiment [17], the target named is T3, Serine/threonine-protein kinase Sgk3 (Homo sapiens). Conditions: at 1 µM.
Experiment [18] deals with 5'-AMP-activated protein kinase catalytic subunit alpha-1 (Homo sapiens) (UniProt Q13131). The note with it: at 0.1 µM.
Experiment [19] has the same target. The note with it: at 1 µM.
The target in experiment [20] is 5'-AMP-activated protein kinase catalytic subunit alpha-2 (Homo sapiens) (UniProt P54646). Conditions: at 0.1 µM.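 Note: mean inhibition measured on the AMPK complex of alpha2, beta1 and gamma1 subunits.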

Molecules are shown by their SMILES.

Usually inhibition stands for the drop in the measured response relative to a control, in per cent.

Chain of Rho-associated protein kinase 1 (Homo sapiens) (Q13464 2-1354 limits assumed): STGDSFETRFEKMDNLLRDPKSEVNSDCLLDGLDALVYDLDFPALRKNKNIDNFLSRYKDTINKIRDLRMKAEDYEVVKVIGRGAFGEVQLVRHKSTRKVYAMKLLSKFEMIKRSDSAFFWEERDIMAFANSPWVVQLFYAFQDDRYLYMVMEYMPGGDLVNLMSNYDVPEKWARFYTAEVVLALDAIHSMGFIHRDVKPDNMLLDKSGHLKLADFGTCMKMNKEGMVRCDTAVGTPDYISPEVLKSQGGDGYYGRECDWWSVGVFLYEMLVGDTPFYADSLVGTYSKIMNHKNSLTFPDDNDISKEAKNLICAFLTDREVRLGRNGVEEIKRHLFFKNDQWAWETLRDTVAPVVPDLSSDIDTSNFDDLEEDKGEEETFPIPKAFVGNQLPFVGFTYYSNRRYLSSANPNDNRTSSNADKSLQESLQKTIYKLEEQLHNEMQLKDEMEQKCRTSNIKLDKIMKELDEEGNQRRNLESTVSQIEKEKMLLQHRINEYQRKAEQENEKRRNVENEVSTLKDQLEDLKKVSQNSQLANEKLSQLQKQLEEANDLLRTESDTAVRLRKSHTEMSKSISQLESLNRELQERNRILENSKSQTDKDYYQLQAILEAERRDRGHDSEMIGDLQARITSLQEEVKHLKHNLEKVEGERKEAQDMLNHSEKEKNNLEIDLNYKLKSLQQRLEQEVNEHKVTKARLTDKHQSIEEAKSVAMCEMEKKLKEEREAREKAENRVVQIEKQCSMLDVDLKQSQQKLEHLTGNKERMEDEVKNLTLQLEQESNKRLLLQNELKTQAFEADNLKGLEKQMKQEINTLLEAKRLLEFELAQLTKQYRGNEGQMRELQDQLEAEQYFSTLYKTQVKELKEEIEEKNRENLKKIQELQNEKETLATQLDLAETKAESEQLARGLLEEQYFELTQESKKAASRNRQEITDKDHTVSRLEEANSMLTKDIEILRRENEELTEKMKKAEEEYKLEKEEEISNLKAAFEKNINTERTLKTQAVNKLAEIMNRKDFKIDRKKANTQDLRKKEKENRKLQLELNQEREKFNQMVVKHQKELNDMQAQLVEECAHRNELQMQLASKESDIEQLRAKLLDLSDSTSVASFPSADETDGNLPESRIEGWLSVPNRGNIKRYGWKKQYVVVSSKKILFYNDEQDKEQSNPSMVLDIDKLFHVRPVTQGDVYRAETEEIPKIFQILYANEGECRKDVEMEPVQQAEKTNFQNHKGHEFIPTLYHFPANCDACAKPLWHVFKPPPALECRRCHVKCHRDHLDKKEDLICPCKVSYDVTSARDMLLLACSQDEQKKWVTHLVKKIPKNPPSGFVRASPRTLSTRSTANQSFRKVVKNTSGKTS
Chain of Ribosomal protein S6 kinase alpha-3 (Homo sapiens) (P51812 whole entry): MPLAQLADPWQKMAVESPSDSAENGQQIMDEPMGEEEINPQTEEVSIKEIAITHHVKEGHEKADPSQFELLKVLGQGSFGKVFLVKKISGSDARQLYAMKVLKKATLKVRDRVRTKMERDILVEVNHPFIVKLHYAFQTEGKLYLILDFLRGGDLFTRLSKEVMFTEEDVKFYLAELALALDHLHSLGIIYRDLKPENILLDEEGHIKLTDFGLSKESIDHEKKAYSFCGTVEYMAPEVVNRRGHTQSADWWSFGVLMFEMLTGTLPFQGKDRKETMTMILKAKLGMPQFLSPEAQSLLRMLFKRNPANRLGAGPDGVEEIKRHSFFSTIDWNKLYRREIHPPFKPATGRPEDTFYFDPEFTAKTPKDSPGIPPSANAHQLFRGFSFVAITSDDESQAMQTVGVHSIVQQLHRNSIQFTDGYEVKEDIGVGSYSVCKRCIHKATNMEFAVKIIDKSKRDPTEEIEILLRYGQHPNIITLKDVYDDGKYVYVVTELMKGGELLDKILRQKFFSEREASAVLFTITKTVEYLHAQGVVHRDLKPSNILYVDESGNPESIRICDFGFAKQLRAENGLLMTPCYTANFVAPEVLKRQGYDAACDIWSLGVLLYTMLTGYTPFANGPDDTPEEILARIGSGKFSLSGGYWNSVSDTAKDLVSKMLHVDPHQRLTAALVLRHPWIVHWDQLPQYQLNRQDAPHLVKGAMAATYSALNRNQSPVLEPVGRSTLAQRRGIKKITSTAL
Chain of 5'-AMP-activated protein kinase catalytic subunit alpha-1 (Homo sapiens) (Q13131 whole entry, looked up): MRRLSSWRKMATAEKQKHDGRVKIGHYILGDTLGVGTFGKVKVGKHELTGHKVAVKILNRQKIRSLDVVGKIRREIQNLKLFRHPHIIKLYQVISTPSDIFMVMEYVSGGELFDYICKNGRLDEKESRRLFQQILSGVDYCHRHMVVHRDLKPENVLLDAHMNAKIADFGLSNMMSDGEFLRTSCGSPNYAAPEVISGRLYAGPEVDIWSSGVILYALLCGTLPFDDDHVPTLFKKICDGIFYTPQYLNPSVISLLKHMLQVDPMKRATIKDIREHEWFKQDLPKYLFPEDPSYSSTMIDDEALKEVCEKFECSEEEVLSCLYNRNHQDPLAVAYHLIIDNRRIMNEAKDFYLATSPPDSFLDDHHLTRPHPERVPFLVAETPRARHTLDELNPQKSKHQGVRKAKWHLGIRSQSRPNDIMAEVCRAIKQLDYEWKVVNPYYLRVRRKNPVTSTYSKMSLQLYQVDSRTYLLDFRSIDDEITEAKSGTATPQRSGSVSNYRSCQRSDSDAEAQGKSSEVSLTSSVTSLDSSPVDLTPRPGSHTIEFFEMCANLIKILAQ
Chain of Ribosomal protein S6 kinase alpha-6 (Homo sapiens) (Q9UK32 whole entry): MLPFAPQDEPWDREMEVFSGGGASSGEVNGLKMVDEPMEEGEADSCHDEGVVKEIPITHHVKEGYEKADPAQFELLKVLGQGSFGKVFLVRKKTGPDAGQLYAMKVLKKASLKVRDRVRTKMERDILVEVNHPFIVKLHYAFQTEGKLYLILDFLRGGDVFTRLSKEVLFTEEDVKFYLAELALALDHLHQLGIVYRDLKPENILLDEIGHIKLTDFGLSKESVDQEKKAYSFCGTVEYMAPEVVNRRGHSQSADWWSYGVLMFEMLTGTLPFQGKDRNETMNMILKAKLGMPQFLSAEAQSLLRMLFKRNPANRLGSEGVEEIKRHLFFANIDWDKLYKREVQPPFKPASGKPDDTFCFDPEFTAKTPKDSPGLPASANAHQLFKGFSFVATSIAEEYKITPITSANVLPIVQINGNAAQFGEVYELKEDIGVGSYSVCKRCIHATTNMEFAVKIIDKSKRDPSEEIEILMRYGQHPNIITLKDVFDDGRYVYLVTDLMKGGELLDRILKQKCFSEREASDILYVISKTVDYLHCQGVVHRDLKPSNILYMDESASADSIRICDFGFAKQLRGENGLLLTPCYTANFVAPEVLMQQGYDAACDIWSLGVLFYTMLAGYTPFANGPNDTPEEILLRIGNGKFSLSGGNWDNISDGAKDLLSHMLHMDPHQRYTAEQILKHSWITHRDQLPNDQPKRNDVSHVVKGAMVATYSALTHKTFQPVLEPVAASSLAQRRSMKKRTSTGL
Chain of Rho-associated protein kinase 2 (Homo sapiens) (O75116 whole entry, looked up): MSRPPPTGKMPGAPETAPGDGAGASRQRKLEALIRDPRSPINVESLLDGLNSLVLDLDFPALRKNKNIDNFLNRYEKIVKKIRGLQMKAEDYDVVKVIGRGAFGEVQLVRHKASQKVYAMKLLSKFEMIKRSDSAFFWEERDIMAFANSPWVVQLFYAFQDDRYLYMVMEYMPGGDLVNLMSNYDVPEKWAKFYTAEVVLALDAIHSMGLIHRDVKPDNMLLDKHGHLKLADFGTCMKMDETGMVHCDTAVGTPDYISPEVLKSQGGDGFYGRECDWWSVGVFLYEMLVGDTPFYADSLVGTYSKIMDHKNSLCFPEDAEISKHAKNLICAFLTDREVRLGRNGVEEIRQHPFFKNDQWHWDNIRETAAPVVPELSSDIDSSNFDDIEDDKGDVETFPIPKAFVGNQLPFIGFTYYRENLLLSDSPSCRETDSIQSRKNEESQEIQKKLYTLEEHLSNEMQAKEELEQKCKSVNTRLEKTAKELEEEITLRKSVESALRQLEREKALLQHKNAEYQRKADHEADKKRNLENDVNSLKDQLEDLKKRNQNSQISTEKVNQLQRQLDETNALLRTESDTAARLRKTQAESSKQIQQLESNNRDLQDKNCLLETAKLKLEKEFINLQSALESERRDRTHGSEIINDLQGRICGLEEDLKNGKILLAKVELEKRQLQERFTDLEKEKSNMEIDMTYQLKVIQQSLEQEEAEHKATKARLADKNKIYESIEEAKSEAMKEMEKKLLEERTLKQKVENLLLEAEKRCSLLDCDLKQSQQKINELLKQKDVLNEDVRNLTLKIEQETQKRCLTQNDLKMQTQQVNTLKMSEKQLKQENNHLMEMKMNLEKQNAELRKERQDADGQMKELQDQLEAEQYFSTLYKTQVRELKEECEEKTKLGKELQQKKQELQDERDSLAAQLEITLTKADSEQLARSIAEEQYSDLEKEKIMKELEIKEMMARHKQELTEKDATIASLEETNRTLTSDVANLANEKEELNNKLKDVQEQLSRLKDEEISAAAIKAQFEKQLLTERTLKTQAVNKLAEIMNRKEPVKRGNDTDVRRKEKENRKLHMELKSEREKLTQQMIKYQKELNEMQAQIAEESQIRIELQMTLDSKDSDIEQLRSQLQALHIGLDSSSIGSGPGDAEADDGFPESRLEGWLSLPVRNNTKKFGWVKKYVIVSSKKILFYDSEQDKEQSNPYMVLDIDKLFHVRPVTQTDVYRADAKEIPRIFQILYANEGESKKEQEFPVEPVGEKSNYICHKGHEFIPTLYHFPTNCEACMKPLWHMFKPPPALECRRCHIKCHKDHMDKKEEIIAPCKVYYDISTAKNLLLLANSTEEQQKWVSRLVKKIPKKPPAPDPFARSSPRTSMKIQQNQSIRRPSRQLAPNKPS

As for `COc1cc2ncnc(Nc3ccc4c(cnn4Cc4ccccc4)c3)c2cc1OC`, the inhibition in experiment [1] is 6.38%; in [2], 2.52%; in experiment [3], 7.05%; in experiment [4], 0.76%; in [5], 2.15%; in experiment [6], 0.6%. Also, the inhibition in experiment [7] came to 2.23%; in [8], 2.97%; in [9], 3.65%; in [10], 1.46%; in experiment [11], 1.92%; in [12], 2.26%. Further, the inhibition in experiment [13] is 1.9%; in [14], 1.23%; in [15] it was -1.13%; in experiment [16], 2.62%; in [17], 1.35%; in [18], 1.38%. For the same compound, the inhibition in experiment [19] came out at 3.13%; in [20] it was 5.92%.

Consider `COc1cccc(-n2nc(C)c3c(N/N=C(\C)c4ccncc4)ncnc32)c1`, for which the inhibition in experiment [1] was -1.87%; in [2] it was -0.57%; in experiment [3], -1.33%; in experiment [4], -1.25%; in experiment [5], -0.11%; in experiment [6] it was 0.34%. Besides, the inhibition in experiment [7] was 1.55%; in experiment [8] it was 1.45%; in experiment [9], 0.23%; in experiment [10], -0.47%; in [11], 0.03%; in [12] it was -0.15%. The inhibition in [13] is 0.8%; in experiment [14], 1.28%; in experiment [15] it was 5.85%; in experiment [16], 0.38%; in experiment [17] it was 0.52%; in experiment [18] it was -0.66%. Moreover, the inhibition in experiment [19] was found to be 0.55%; in experiment [20] it was 2.15%.

Consider `COc1cc(Nc2nccc(-c3cnn4ncccc34)n2)cc(OC)c1`, for which the inhibition in experiment [1] is 8.16%; in experiment [2], 2.33%; in experiment [3] it was 15%; in experiment [4] it was 1.35%; in experiment [5] it was 3.27%; in experiment [6], 1.72%. Also, the inhibition in experiment [7] amounted to 4.75%; in experiment [8], 1.42%; in [9] it was 5.35%; in [10] it was 0.97%; in [11], 6.06%; in experiment [12] it was 2.68%. Besides, the inhibition in experiment [13] was 4.34%; in experiment [14], 1.68%; in experiment [15], -0.04%; in experiment [16] it was 1.95%; in experiment [17], 2.1%; in [18] it was 3.39%. Further, the inhibition in [19] stood at 16.7%; in [20], 0.99%.

`FC(F)(F)c1ccc(-c2nn3ncccc3c2-c2ccnc(Nc3ccc4c(c3)OCCO4)n2)cc1`: the inhibition in experiment [1] turned out to be 2.51%; in [2], 4.66%; in [3], 8.18%; in experiment [4] it was 1.49%; in experiment [5], 3.18%; in [6] it was 2.19%. Besides, the inhibition in [7] was 5.4%; in [8] it was -0.87%; in experiment [9] it was 0.6%; in experiment [10] it was -0.08%; in experiment [11], 0.72%; in experiment [12], 9.07%. The inhibition in [13] is 10.2%; in [14] it was 5.69%; in experiment [15] it was 10.8%; in experiment [16], 7.48%; in [17] it was 12.9%; in experiment [18], 1.3%. Moreover, the inhibition in experiment [19] was 4.07%; in [20], 5.75%.

With `Nc1nccc(C#Cc2cncnc2Nc2ccc(OCc3cccc(F)c3)c(Cl)c2)n1`, the inhibition in experiment [1] was 3.74%; in experiment [2], 2.53%; in experiment [3] it was 4.22%; in experiment [4], 1.3%; in [5], 2.85%; in experiment [6] it was 0.4%. Moreover, the inhibition in experiment [7] stood at 0.81%; in experiment [8], 2.21%; in [9], 2.85%; in experiment [10], 0.59%; in [11] it was 1%; in [12], 2.17%. In addition, the inhibition in [13] stood at 2.96%; in [14], 1.54%; in experiment [15], 3.69%; in [16] it was 2.12%; in [17], 3.95%; in experiment [18], 3.13%. In addition, the inhibition in [19] is 5.37%; in [20] it was 1.22%.

On to `NS(=O)(=O)c1cccc(-c2cc3ccncc3cc2OCc2ccccc2)c1`, for which the inhibition in [1] was 2.75%; in [2], 2.25%; in [3], 2.26%; in experiment [4], 1.02%; in [5] it was 2.9%; in experiment [6], 0.82%. Also, the inhibition in experiment [7] was 2.13%; in experiment [8], 2.81%; in [9], 2.38%; in [10], 2.55%; in [11] it was 3.01%; in experiment [12] it was 3.46%. In addition, the inhibition in [13] was determined as 3.63%; in experiment [14], 5.08%; in [15], 6.91%; in [16] it was 9.81%; in [17], 1.63%; in [18], 4.1%. The inhibition in [19] is 5.8%; in experiment [20], -0.75%.

For `COc1cc(/C=N/Nc2ncnc3c2cnn3C(C)C)ccc1O`, the inhibition in experiment [1] was 4.3%; in [2], 0.86%; in experiment [3], 2.83%; in [4] it was 10.4%; in experiment [5], 1.08%; in [6], 0.95%. Further, the inhibition in experiment [7] was found to be 1.27%; in [8] it was 1.98%; in experiment [9] it was 2.99%; in experiment [10], 1.4%; in experiment [11], 3.17%; in experiment [12] it was 1.69%. Further, the inhibition in experiment [13] worked out at 2.88%; in [14] it was 1.5%; in experiment [15], 1.93%; in experiment [16] it was 0.68%; in [17], 2.8%; in experiment [18] it was 1.32%. Moreover, the results for the inhibition in experiment [19] and in [20] were 4.22% and 3.01%, respectively.
